Test results from PubChem BioAssay (NCI).
About 83,000 compounds went through this panel and 20% of them were active in at least one assay; those are over-represented in the sample as a whole.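 Treatment: one concentration, 48 hours, 96-well format. Scoring: percent growth, with anything below 10 considered active.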 Calls of active or inactive are those of the source.

tested on: SF-539 CNS; experiment: NCI-60 one-dose screen, 48 h (100 = growth as untreated, 0 = no growth, -100 = all killed); conditions: 10 µM unless noted

Row | Compound | growth
1 | CC[C@H](C)[C@H](N)C(=O)O | 100% (inactive)
2 | COc1ccc2c(c1)sc1nc(-c3ccccc3)c(-c3cccc4ccccc34)n12 | 0.248% (active)
3 | Cc1ccc(C)c(NC(=O)c2sc3c(=O)[nH]cnc3c2C)c1 | 94.2% (inactive)
4 | Cc1ccncc1NC=O | 102% (inactive)
5 | COc1ccc(/C(C)=N/NC(=O)CSc2nc3ccccc3c(=O)n2CCc2ccc(S(N)(=O)=O)cc2)cc1 | 14.4% (inactive)
6 | COC(=O)OC1C(O[C@H]2C[C@H]3[C@@H]4CC=C5C[C@@H](O)CC[C@]5(C)[C@H]4CC[C@]3(C)[C@H]2[C@H](C)C(=O)CCC(C)C)OCC(O)C1OC1OCC(O)C(O)C1OC(=O)c1ccc(OC)cc1 (some centres undefined) | -58.1% (active)
7 | O=C1CCCN1C1CCN2CCCc3cccc1c32 (centres undefined) | 101% (inactive)
8 | CC1OC(n2c3ccccc3c3c4c(c5c6ccccc6[nH]c5c32)C(=O)N(CCN[C@H]2CCC[C@@H]2N)C4=O)CC(O)C1O (some centres undefined) | 35.3% (inactive)
9 | COc1ccc2[nH]cc(C3(c4c[nH]c5ccc(OC)cc45)C(=O)Nc4ccc(F)cc43)c2c1 | 78.5% (inactive)
10 | c1cc2c(cc1-c1cnc3nonc3n1)OCO2 | 73.2% (inactive)
11 | Nc1c(C(=O)Nc2cccc(Cl)c2)sc2nc3c(cc12)C(=O)CCC3 | 27.3% (inactive)
12 | O=C(Nc1ccc(Br)cc1)c1ccc(Cl)c(Cl)c1 | 67.5% (inactive)
13 | O=C(CSc1nc2c(n1Nc1ccccc1)-c1ccccc1SC2)Nc1nccs1 | 97.2% (inactive)
14 | COc1ccc(-c2nc3c(c(-c4ccc(Cl)cc4)nn3-c3ccccc3)c(-c3ccc(O)cc3)c2C#N)cc1 | 27.6% (inactive)
